Experimental data published in PubChem BioAssay (NCI).
The panel holds about 83,000 compounds, 20% with a hit somewhere; the sample as a whole holds those more often.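 Negative percent growth values reflect cell death: -40 means 40% of the cells present at the start died, and -100 means all died.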 Unmarked numbers belong to inactive results. Calls of active or inactive are those of the source. The calls were made as follows: active = growth percent below 10; inactive = the rest.

Experiments:
Experiment in all cases: NCI-60 one-dose screen, 48 h (100 = growth as untreated, 0 = no growth, -100 = all killed)
Conditions in all cases: 10 µM unless noted
[1] = test system: SR leukemia
[2] = test system: RPMI-8226 leukemia
[3] = test system: OVCAR-8 ovarian
[4] = test system: OVCAR-5 ovarian
[5] = test system: OVCAR-4 ovarian
[6] = test system: SK-OV-3 ovarian
[7] = test system: IGROV1 ovarian
[8] = test system: OVCAR-3 ovarian
[9] = test system: HS 578T breast
[10] = test system: NCI/ADR-RES ovarian

SMILES	growth [1]	growth [2]	growth [3]	growth [4]	growth [5]	growth [6]	growth [7]	growth [8]	growth [9]	growth [10]
COC(=O)C(N)CSC(c1ccccc1)(c1ccccc1)c1ccccc1 (stereo not given)	7.6% (active)	30.9%	36.8%	33.3%	79.8%	19.4%	28.6%	20.7%	21.5%	68.4%
Cn1nc(-c2ccccc2)c2c(-c3ccccc3)onc2c1=O	26.4%	24.9%	51.9%	66.5%	72.1%	13.3%	51.3%	12.2%	15.8%	45.8%
COC(=O)C(Cc1ccccc1)n1cc(COc2nc(Cl)nc(Nc3ccc(Cl)cc3)n2)nn1 (stereo not given)	66.8%	72.7%	96.1%	116%	104%	106%	99%	87.2%	81.6%	101%
COc1cccc2c1C(=O)c1c(O)c3c(c(O)c1C2=O)C[C@@](O)(C(=O)CO)C[C@@H]3OC1C[C@H](N)[C@H](O)[C@H](C)O1 (stereo not given in full)	-10.5% (active)	0.341% (active)	4.15% (active)	9.77% (active)	4.65% (active)	8.44% (active)	4.86% (active)	-2.36% (active)	-12.9% (active)	72.9%
Cc1csc(-c2ccc3c(c2)COC3(CCCN(C)C)c2ccc(F)cc2)c1 (stereo not given)	-3.41% (active)	-31.5% (active)	39%	72.1%	45.9%	-22.4% (active)	17.2%	58.7%	47.7%	78.6%
Cn1cc(-c2csc(-c3cn(CCN)c4ccc(Br)cc34)n2)c2cccnc21	9.41% (active)	59.5%	76.5%	76.5%	54.3%	91.6%	38.8%	72.5%	74.5%	86.4%
Cc1ccc2oc(=O)cc(-c3sc(N4CCCCC4)nc3-c3ccccc3)c2c1	77.3%	99.9%	98.4%	102%	92.4%	86.9%	59.9%	97.2%	96.7%	98.4%
Cc1ccc(S(=O)(=O)Nc2ccc(-c3cc(-c4cccc(F)c4)c(C#N)c(N)n3)cc2)cc1	8.01% (active)	-3.27% (active)	7.02% (active)	45.5%	-63.4% (active)	71.8%	-66.3% (active)	-79.4% (active)	31.4%	41%
Cn1c(=O)c2c(ncn2CC(=O)Nc2ccc(S(N)(=O)=O)cc2)n(C)c1=O	105%	99.9%	105%	105%	108%	87.8%	112%	106%	101%	106%
CCOC(=O)C1OC1(c1ccccc1)c1ccccc1 (stereo not given)	108%	95.6%	99.6%	99.6%	121%	112%	99.6%	106%	114%	105%
COc1ccc(-c2cc(=O)oc3ccc(Cl)cc23)cc1F	11.2%	28.1%	20.3%	54.7%	55.9%	0.514% (active)	43.1%	6.02% (active)	20.1%	6.24% (active)
Cn1cc(-c2csc(-c3cn(CCCN4CCCCC4)c4ccccc34)n2)c2cccnc21	-50.7% (active)	-35.9% (active)	-68.4% (active)	92.9%	-48.2% (active)	94.7%	79.6%	-80.9% (active)	67.5%	-25% (active)
CC(C)(C)c1ccc(OP(=S)(N/N=C/c2ccccc2O)Oc2ccc(C(C)(C)C)cc2)cc1	61.6%	45.8%	82.8%	91.6%	65.1%	65.2%	63.5%	47.5%	94.5%	87.8%
C[C@@H](Oc1ccc(C(=O)NS(=O)(=O)C(C)(C)C)cc1C(F)(F)F)c1ccc(Oc2ccccc2)cn1	29.7%	71.5%	41.2%	86.5%	67.2%	69.6%	37.4%	8.19% (active)	4.34% (active)	66.4%
O=C1CCN2C(=O)Nc3ccccc3C2C1 (stereo not given)	96.8%	111%	105%	90%	97.6%	101%	102%	111%	103%	107%
O=C(NCN1C(=O)c2cccc3cccc(c23)C1=O)N1CCC(Cc2ccccc2)CC1	89.6%	87.8%	102%	104%	98.8%	91.3%	100%	109%	95.8%	102%
Cc1cccc2c1NC(=O)[C@@]21[C@H](C(=O)c2ccccc2)[C@]2(C(=O)Nc3ccccc32)[C@H]2CCCN21	-6.48% [100 µM] (active)	30.9% [100 µM]	-17.2% [100 µM] (active)	101% [100 µM]	-20.3% [100 µM] (active)	11.1% [100 µM]	43% [100 µM]	2.54% [100 µM] (active)	16% [100 µM]	109% [100 µM]
C=C(C)[C@@H]1CC[C@]2(C=NCCCNCCCCNCCCN)CC[C@]3(C)[C@H](CC[C@@H]4[C@@]5(C)CCCNC(C)(C)[C@@H]5CC[C@]43C)[C@@H]12	21.7%	107%	83.8%	112%	102%	95.8%	112%	106%	104%	91.8%
COc1ccc(-n2c(/C=C/c3ccc(O)c(OC)c3)cc(/C=C/c3ccc(O)c(OC)c3)nc2=O)cc1	14.2%	21.4%	66%	112%	62.5%	62.3%	63.5%	41.4%	62.5%	84.3%
C=C(C)[C@@H]1CC[C@]2(C(=O)N3CCN(C)CC3)CC[C@]3(C)[C@H](CC[C@@H]4[C@@]5(C)C/C(=C/c6ccc(C(F)(F)F)cc6)C(=O)C(C)(C)[C@@H]5CC[C@]43C)[C@@H]12	76.9%	86.1%	97.4%	94.9%	103%	101%	102%	103%	99.4%	96.8%
O=C1C(=O)c2ccccc2C(O)=C1CCCc1ccc(C2CCCCC2)cc1	35.6%	21.1%	51.4%	61.7%	58.2%	56.6%	51.3%	18%	53.4%	42.8%
C#Cc1cccc(NC(=O)C2CCCN(C(=O)CCl)C2)c1 (stereo not given)	10.9% [8.25 µM]	64.4% [8.25 µM]	30.1% [8.25 µM]	78.8% [8.25 µM]	68.9% [8.25 µM]	89.8% [8.25 µM]	-72% [8.25 µM] (active)	5.16% [8.25 µM] (active)	85.6% [8.25 µM]	93.2% [8.25 µM]
CN1CCN(CCOc2ccc(-c3cnc4c(-c5cccc(F)c5)cnn4c3)cc2)CC1	-12.8% (active)	31.7%	69.8%	84.6%	65.5%	106%	63.8%	56.1%	77.6%	72.8%
COc1cc2nc(Cl)nc(Nc3cccc(C(=O)/C=C/c4ccccc4)c3)c2cc1OC	8.85% (active)	-2.13% (active)	49.6%	68.9%	70.6%	81.1%	37.3%	38.2%	98.5%	49.9%
